The values below come from PubChem BioAssay (NCI).

Compounds without any hit were thinned out: in the full panel of roughly 83,000, 20% have a hit.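 Testing used 96-well plates and a 48-hour single-concentration exposure. Example: -40 means 40% of the starting cells died.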 Unmarked numbers belong to inactive results. The source made the active and inactive calls. Rule for the calls: active = growth percent below 10; inactive = the rest.

Common to all, as to assay: NCI-60 one-dose screen, 48 h (100 = growth as untreated, 0 = no growth, -100 = all killed)
The subject of one assay is SK-MEL-2 melanoma. The conditions noted are these: 10 µM.
In another assay the test system is EKVX NSCLC. The conditions noted are these: 10 µM.
Another assay has as its system SN12C renal. The conditions noted are these: 10 µM.
Another assay concerns TK-10 renal. The settings on record: 10 µM unless noted.
For another assay, the system named is ACHN renal. The settings on record: 10 µM.
Another assay relates to CAKI-1 renal. The settings on record: 10 µM.
In the next assay the test system is A498 renal. The settings on record: 10 µM.
The test system of the next assay is CCRF-CEM leukemia. The conditions noted are these: 10 µM.
Another assay concerns MOLT-4 leukemia. The conditions noted are these: 10 µM.
The subject of a further assay is RPMI-8226 leukemia. The settings on record: 10 µM.
A further assay relates to OVCAR-8 ovarian. The settings on record: 10 µM.
The next assay deals with OVCAR-5 ovarian. The conditions noted are these: 10 µM.
In another assay the test system is SK-OV-3 ovarian. The settings on record: 10 µM.
For a further assay, the system named is IGROV1 ovarian. The conditions noted are these: 10 µM.
In the next assay the test system is OVCAR-3 ovarian. The settings on record: 10 µM.
In the next assay the test system is HS 578T breast. The conditions noted are these: 10 µM.
Another assay has as its system NCI/ADR-RES ovarian. The conditions noted are these: 10 µM.
The next assay deals with OVCAR-4 ovarian. The settings on record: 10 µM.
A further assay deals with SR leukemia. The conditions noted are these: 10 µM.

Turning to `CSc1[nH]c(=O)ncc1F`, the growth was 117% in the assay with SK-MEL-2 melanoma; 101% with EKVX NSCLC; 101% in the assay on SN12C renal; 109% in the assay on TK-10 renal; 95% in the assay on ACHN renal; 91.5% in the assay with CAKI-1 renal. For the same compound, the growth is 101% in the assay with A498 renal; 91.2% in the assay on CCRF-CEM leukemia; 117% with MOLT-4 leukemia; 106% in the assay with RPMI-8226 leukemia; 95.4% in the assay with OVCAR-8 ovarian; 102% with OVCAR-5 ovarian. The growth is 119% in the assay with SK-OV-3 ovarian; 110% with IGROV1 ovarian; 107% with OVCAR-3 ovarian; 103% in the assay on HS 578T breast; 99.3% in the assay on NCI/ADR-RES ovarian.
Consider `COC(=O)c1cc(-c2ccc(Cl)c(Cl)c2)[nH]c(=O)c1C#N`, for which the growth in the assay on SK-MEL-2 melanoma was 120%; with EKVX NSCLC it was 94.4%; in the assay on SN12C renal it was 93.7%; with TK-10 renal, 103%; in the assay on ACHN renal it was 94.8%; in the assay on CAKI-1 renal, 87.5%. Besides, the growth in the assay on A498 renal is 125%; in the assay on CCRF-CEM leukemia it was 104%; in the assay on MOLT-4 leukemia, 107%; in the assay on RPMI-8226 leukemia, 112%; in the assay with OVCAR-8 ovarian, 101%; with OVCAR-5 ovarian, 99.2%. Moreover, the growth in the assay on OVCAR-4 ovarian was 103%; in the assay on SK-OV-3 ovarian it was 103%; with IGROV1 ovarian, 110%; in the assay with OVCAR-3 ovarian, 116%; in the assay on HS 578T breast, 74.9%; with NCI/ADR-RES ovarian, 105%.
For the compound `Cc1ccc(O)c(C(=O)c2ccccc2)c1`, the growth is 107% in the assay on SK-MEL-2 melanoma; 103% in the assay with EKVX NSCLC; 100% in the assay on SN12C renal; 111% in the assay with TK-10 renal; 104% with ACHN renal; 78.7% with A498 renal. The growth was 55.8% with CCRF-CEM leukemia; 112% in the assay with MOLT-4 leukemia; 113% with SR leukemia; 113% in the assay with RPMI-8226 leukemia; 111% in the assay on OVCAR-8 ovarian; 96.3% with OVCAR-5 ovarian. Also, the growth with OVCAR-4 ovarian is 110%; in the assay with SK-OV-3 ovarian it was 119%; in the assay with IGROV1 ovarian it was 113%; with OVCAR-3 ovarian, 104%; with HS 578T breast, 108%; in the assay on NCI/ADR-RES ovarian, 105%.
With `Cc1cc2ccccc2c(O)c1C#N`, the growth in the assay on SK-MEL-2 melanoma was 112%; in the assay with EKVX NSCLC it was 108%; in the assay on SN12C renal, 95.3%; in the assay on TK-10 renal, 110%; in the assay with ACHN renal, 99.1%; with A498 renal it was 107%. Further, the growth with CCRF-CEM leukemia was 104%; with MOLT-4 leukemia, 108%; in the assay with SR leukemia, 108%; in the assay on RPMI-8226 leukemia, 97.4%; in the assay on OVCAR-8 ovarian, 99.7%; in the assay with OVCAR-5 ovarian, 103%. Moreover, the growth in the assay on OVCAR-4 ovarian is 114%; in the assay with SK-OV-3 ovarian it was 89.4%; in the assay with IGROV1 ovarian it was 114%; with OVCAR-3 ovarian it was 108%; in the assay on HS 578T breast, 108%; in the assay on NCI/ADR-RES ovarian, 96%.
In the case of `CNC(=S)NC(C)(C)C`, the growth is 122% in the assay with SK-MEL-2 melanoma; 96.2% with EKVX NSCLC; 102% in the assay with SN12C renal; 96.8% in the assay with TK-10 renal; 108% in the assay with ACHN renal; 92.6% with CAKI-1 renal. Also, the growth in the assay with CCRF-CEM leukemia was 88.6%; in the assay with MOLT-4 leukemia, 106%; with OVCAR-8 ovarian it was 99.8%; with OVCAR-5 ovarian, 121%; in the assay on OVCAR-4 ovarian it was 113%; with SK-OV-3 ovarian, 105%. Also, the growth with IGROV1 ovarian was 105%; with OVCAR-3 ovarian it was 124%; with HS 578T breast, 104%; in the assay on NCI/ADR-RES ovarian, 105%.
In the case of `COc1cc2cc(OC(C)=O)c3cc4c(cc3c2c(OC)c1OC)OCO4`, the growth in the assay on SK-MEL-2 melanoma is 109%; in the assay with EKVX NSCLC it was 95%; in the assay with SN12C renal, 101%; with TK-10 renal, 101%; in the assay on ACHN renal it was 101%; in the assay with CAKI-1 renal it was 99%. Also, the growth is 2.13% (active) in the assay on CCRF-CEM leukemia; 96.6% with MOLT-4 leukemia; 97.4% with RPMI-8226 leukemia; 102% in the assay with OVCAR-8 ovarian; 92.3% in the assay on OVCAR-5 ovarian; 111% in the assay on OVCAR-4 ovarian. Further, the growth in the assay with SK-OV-3 ovarian is 103%; in the assay with IGROV1 ovarian, 107%; in the assay on OVCAR-3 ovarian it was 101%; in the assay with HS 578T breast it was 91.4%; in the assay with NCI/ADR-RES ovarian, 95.7%.
As to `COC(=O)c1[nH]c(=O)c(C#N)c(C(=O)OC)c1C(=O)c1ccccc1`, the growth with SK-MEL-2 melanoma was 114%; with EKVX NSCLC it was 91.4%; in the assay on SN12C renal, 95%; with TK-10 renal it was 143%; in the assay with ACHN renal it was 98.1%; in the assay on CAKI-1 renal, 90%. In addition, the growth is 113% in the assay with A498 renal; 105% in the assay on CCRF-CEM leukemia; 104% with MOLT-4 leukemia; 107% in the assay with RPMI-8226 leukemia; 101% in the assay on OVCAR-8 ovarian; 113% with OVCAR-5 ovarian. Moreover, the growth in the assay with OVCAR-4 ovarian is 97.5%; in the assay with SK-OV-3 ovarian it was 101%; with IGROV1 ovarian, 105%; in the assay on OVCAR-3 ovarian, 107%; in the assay with HS 578T breast, 84.4%; in the assay with NCI/ADR-RES ovarian, 97.5%.
Turning to `Nc1ccc(N=Nc2ccc(O)cc2)c(N)n1`, the growth is 97.1% in the assay on SK-MEL-2 melanoma; 67.6% with EKVX NSCLC; 72.8% in the assay on SN12C renal; 93.7% in the assay on TK-10 renal; 26.3% with ACHN renal; 39.1% in the assay with CAKI-1 renal. The growth is 37.4% with CCRF-CEM leukemia; 46.1% in the assay on MOLT-4 leukemia; 80% with SR leukemia; 38.1% with RPMI-8226 leukemia; 75% in the assay on OVCAR-8 ovarian; 104% in the assay on OVCAR-5 ovarian. The growth in the assay with OVCAR-4 ovarian was 59.2%; in the assay with SK-OV-3 ovarian, 97.3%; with IGROV1 ovarian, 89.4%; in the assay with OVCAR-3 ovarian, 73.4%; with NCI/ADR-RES ovarian, 64.5%.
As for `O=c1cc2oc3cc(O)c(O)cc3c(-c3ccccc3O)c-2cc1O`, the growth is 110% with SK-MEL-2 melanoma; 84% in the assay on EKVX NSCLC; 66.4% in the assay on SN12C renal; 108% in the assay on TK-10 renal; 24% in the assay on ACHN renal; 48% in the assay with A498 renal. The growth in the assay with CCRF-CEM leukemia was 11%; in the assay on MOLT-4 leukemia, 63.8%; with SR leukemia it was 82.7%; with OVCAR-8 ovarian, 75.1%; with OVCAR-5 ovarian, 94.8%; in the assay on OVCAR-4 ovarian, 70.1%. Besides, the growth was 63.9% with IGROV1 ovarian and 78.4% with NCI/ADR-RES ovarian.
